Calls of active or inactive are those of the source.
Tests used:
[1] = test system: XIP peptide (Xip251-270) binding; test: small-molecule binders of XIP peptide, primary screen, biochemical, small-molecule microarray, fluorescence 635/667 nm, 0.1 µg/mL protein (AID 1182); details: fluorescent protein binding, 635 nm, higher = more signal, called active from +8 up or from −8 down
XIP peptide (Xip251-270) = test: small-molecule binders of XIP peptide, primary screen, biochemical, small-molecule microarray, fluorescence 635/667 nm, 0.5 µg/mL protein (AID 1183); details: small-molecule microarray binding, fluorescence 635 nm; higher = more signal
[2] = Plasmodium falciparum growth inhibition, primary screen, strain 3D7, DAPI fluorescence, 100 nL (AID 1184);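 also: parasites grown inside human red blood cells in medium with human serum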; details: P. falciparum 3D7 growth, 3 d, higher = more signal
[3] = target: Homeobox protein Hox-A13 (Mus musculus) (UniProt Q62424); test: inhibitors of HoxA13-DNA binding, primary screen, biochemical, fluorescence polarization, labeled oligonucleotide (AID 1185); details: 15 min, higher = more signal, called active from +8 up or from −8 down
Sequence of Homeobox protein Hox-A13 (Mus musculus) (Q62424 whole entry, looked up): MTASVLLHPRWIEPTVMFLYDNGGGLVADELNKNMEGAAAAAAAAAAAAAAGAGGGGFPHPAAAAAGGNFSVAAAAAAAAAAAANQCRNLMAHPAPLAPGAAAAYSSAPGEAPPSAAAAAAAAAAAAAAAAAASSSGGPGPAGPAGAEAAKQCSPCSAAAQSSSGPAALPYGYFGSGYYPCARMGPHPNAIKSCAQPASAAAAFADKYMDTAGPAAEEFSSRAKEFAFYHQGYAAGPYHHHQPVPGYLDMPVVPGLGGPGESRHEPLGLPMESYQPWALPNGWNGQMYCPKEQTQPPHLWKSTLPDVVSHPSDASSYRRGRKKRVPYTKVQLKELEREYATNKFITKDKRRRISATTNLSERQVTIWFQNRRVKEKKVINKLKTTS

| Structure (SMILES) | composite z-score [1] | composite z-score (XIP peptide (Xip251-270)) | z-score [2] | z-score [3] |
| --- | --- | --- | --- | --- |
| CCN1C(=O)[C@H]2[C@H]3[C@H](O)[C@H](O)CC(=NOC(C)CN4CCCc5nc(C)c(C)cc54)[C@@H]3CC[C@H]2C1=O (stereo partly drawn) | 0.302 (inactive) | 0.148 | 0.393 | -10.2 (active) |
| O=C1[C@H]2[C@H]3[C@H](O)[C@H](O)CC(=NO[C@@H]4O[C@H](CO)[C@@H](O)[C@H](O)[C@H]4O)[C@@H]3CC[C@H]2C(=O)N1C[C@@H]1CCCO1 | 0.357 (inactive) | 0.385 | -1.49 | -0.192 (inactive) |
| CC(C)=NOC(C)CN1CCCc2nc(C)c(C)cc21 (stereo not drawn) | 2.19 (inactive) | 0.522 | -0.225 | -8.04 (active) |
| COC(=O)[C@@H]1CC[C@H](C)[C@@H](c2ccc(C)cc2)N1C(=O)c1ccc(C=NOC[C@@H](O)[C@H]2O[C@@H]3OC(C)(C)O[C@@H]3[C@H]2O)cc1 | 0.102 (inactive) | 0.228 | -0.209 | -6.03 (inactive) |
| O=C1C=C[C@@H](O)[C@@H]2[C@@H]3C(=O)N(C4CCCCC4)C(=O)[C@@H]3CC[C@@H]12 | 0.386 (inactive) | 0.178 | 0.307 | -0.431 (inactive) |
| CCOC(=O)CCN1C(=O)[C@H]2[C@H]3[C@H](O)[C@H](O)CC(=NO[C@@H]4O[C@H](CO)[C@@H](O)[C@H](O)[C@H]4O)[C@@H]3CC[C@H]2C1=O | 0.557 (inactive) | 0.632 | 0.434 | 0.142 (inactive) |
| CC(C)CON=C1C[C@@H](O)[C@@H](O)[C@@H]2[C@@H]3C(=O)N([C@@H](C)c4ccccc4)C(=O)[C@@H]3CC[C@@H]12 | 0.0068 (inactive) | -0.344 | -0.274 | -2.35 (inactive) |
| CC(=O)OC[C@H]1O[C@H](C#CCCc2ccccc2)C=C[C@@H]1OC(C)=O | 0.22 (inactive) | 0.758 | 0.972 | -4.7 (inactive) |
| CC(C)=CCCC(C)=CCON=C1[C@H]2CCn3c(=O)n(-c4ccccc4)c(=O)n3[C@H]2[C@H](O)[C@@H]2O[C@H]12 | 0.246 (inactive) | 0.598 | -2.23 | -4.57 (inactive) |
| CCN1C(=O)[C@H]2[C@H]3[C@H](O)[C@H](O)CC(=NOCC(C)C)[C@H]3CC[C@H]2C1=O | -0.583 (inactive) | -0.122 | 1.82 | 0.204 (inactive) |
| CC(C)[C@@H](OCc1ccccc1)[C@H](C)C=NO[C@@H](C)c1cn([C@H](CO)Cc2ccccc2)nn1 | 0.334 (inactive) | -0.0098 | 0.949 | -5.22 (inactive) |
| COc1ccc(COC(=O)NN=C2C[C@@H](O)[C@@H](O)[C@@H]3[C@@H]4C(=O)N(C(C)(C)C)C(=O)[C@@H]4CC[C@@H]23)cc1 | 0.457 (inactive) | 0.48 | 0.553 | -1.64 (inactive) |
| C[C@@H]1CC[C@@H](C(=O)O)N[C@H]1c1cccc(N2CCOCC2)c1 | -0.315 (inactive) | -0.135 | 0.818 | 0.167 (inactive) |
| C#CCCCON=C1[C@H]2CCn3c(=O)n([C@@H](CC)c4ccccc4)c(=O)n3[C@H]2[C@H](O)[C@@H]2O[C@H]12 | 0.967 (inactive) | -0.226 | -0.9 | -3.68 (inactive) |
| COC(=O)[C@H](C)NC(=O)CCC1CC(OC(=O)NCc2ccc3c(c2)OCO3)CC2(CCCC(COC(=O)NCCCN3CCCC3=O)O2)O1 (stereo partly drawn) | 0.045 (inactive) | 0.612 | -1.84 | -5.61 (inactive) |
| CCN1C(=O)[C@H]2[C@H]3[C@H](O)[C@H](O)CC(=NO[C@H](C)c4cn([C@@H]5COC[C@H]5O)nn4)[C@@H]3CC[C@H]2C1=O | 0.0118 (inactive) | -0.629 | 0.202 | -0.803 (inactive) |
| O=C1[C@H]2[C@H]3[C@H](O)[C@H](O)CC(=NO[C@@H]4O[C@H](CO)[C@@H](O)[C@H](O)[C@H]4O)[C@@H]3CC[C@H]2C(=O)N1C1CCCCC1 | -0.25 (inactive) | 0.0473 | 0.0387 | 0.719 (inactive) |
| CCCNC(=O)OC[C@H]1O[C@H](CCON=C[C@@H](NS(=O)(=O)c2ccc(C)cc2)[C@H](C)C=CCC(=O)OC)C=C[C@@H]1Oc1ccc(OC)cc1 | -0.349 (inactive) | -0.501 | -0.862 | -4.48 (inactive) |
| CC(C)=NOC(C)CN1CCCCc2nc(C)c(C)cc21 (stereo not drawn) | -0.203 (inactive) | 0.208 | 1.35 | -1.28 (inactive) |
| O=C1[C@H]2[C@H]3[C@H](O)[C@H](O)CC(=NOCc4ccccc4)[C@@H]3CC[C@H]2C(=O)N1c1cccc(Oc2ccccc2)c1 | 0.811 (inactive) | 0.123 | -0.129 | -1.24 (inactive) |
| CCOC(=O)[C@H](Cc1ccccc1)NC(=O)CCC1CC(OC(=O)NCCc2ccc(F)cc2)CC2(CCCC(COC(=O)NCc3cccc(C(F)(F)F)c3)O2)O1 (stereo partly drawn) | 0.966 (inactive) | 0.463 | -1.9 | -3.11 (inactive) |
| CCOC(=O)NN=C1C[C@@H](O)[C@@H](O)[C@@H]2[C@@H]3C(=O)N(C[C@@H]4CCCO4)C(=O)[C@@H]3CC[C@H]12 | 0.0272 (inactive) | 0.0356 | 0.379 | 0.0129 (inactive) |
